Reference: PubChem BioAssay AID1471 (National Center for Advancing Translational Sciences (NCATS), 2008)
Where “and” joins values, the source holds several entries; their conditions need not be identical. Equal values may be shown once. In all, about 230,000 compounds went through this assay and about 310 (0.13%) were called active. Roughly 2% stayed inconclusive and do not appear here. This is one part of a sample in which actives are shown more often than they occur. A number with no mark means an inactive call. Calls come from the whole dose curve; as a rule, active = well fitted activation curve with a large enough effect; inconclusive = small, poorly fitted or top-dose-only effect; inactive = no such curve, though single readings can be large or run the other way.

Experiment: qHTS Multiplex Assay to Identify Dual Action Probes in a Cell Model of Huntington: Cytoprotection (ATP); note: nearly all actives have a fitted effect of over 45% in size;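 for cytoprotection (ATP increase): toxic huntingtin expression switched on by the ecdysone agonist tebufenozide; % of control where 0% means no effect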
Details: PC12 HTT-Q103 induced, ATP luminescence, 40 h; series mostly up to 56.4 µM; cytoprotection (ATP increase): at the top concentration
Source text: NIH Chemical Genomics Center [NCGC]
NIH Molecular Libraries Probe Production centers Network [MLPCN]
Assay Submitter (PI): Wei Zheng
Huntington's disease is a neurodegenerative disorder caused by a trinucleotide repeat expansion in Exon 1 of the Huntingtin gene. The CAG trinucleotide encodes glutamine and polyglutamine expansions cause cell death in selective areas of the brain. Huntington polyglutamine repeats have the tendency to form aggregates which are observable in later stages of the disease. The exact nature of the aggregates, whether toxic, protective, or insignificant, is unclear.
A stable PC12 cell line containing a gene fusion of Exon 1 of the Huntingtin gene linked to GFP under the control of the inducible ecdysone promoter were used as the cell-based model of Huntington Disease for high throughput screening. Exon 1 of the Huntingtin gene contained an expansion of 103 polyglutamines (Q103) which, when expressed, caused cell death and distinct, bright GFP aggregates. The amount of cell death and the size and intensity of GFP aggregates increased over time and induction level. The cell death were quantified with a measurement of ATP content in the cells. A maximal 40-50% of cell death was observed when the Huntington gene was induced in this cell line.
We optimized this assay in a homogeneous 1536 well format. A quantitative high throughput screen (qHTS) was conducted on the PC12 cells which were induced to express the toxic fusion construct. Small molecules which prevented cell death were identified by using a luminescent ATP quantification method (Perkin Elmer's ATPlite).
PC12 cells stably containing a construct with an ecdysone inducible promoter expressing GFP fused to the exon 1 of HTTQ103 (Huntington protein which containing a 103 ployglutamine expansion) were used.
NCGC Assay Protocol Summary:
Sequence, Parameter, Description
1, Reagent, 5 uL 1500 cells/well 1536 TC treated White clear bottom plate
2, Compound, 23 nL Tebufenozide inducer (100 nM final) to all columns
3, Compound, 23 nL 40 uM to 0.5 nM Libraries
5, Reagent, 5 ul ATPLite cell death assay reagent
6, Detector, 4 sec integration with a Viewlux Luminescent
Media consisted of phenol red free DMEM + 5% equine serum (Hyclone # SH30072.03 ), 5% supplemented Bovine Calf Serum (Hyclone # SH30074.03 ), 1x pen/strep, no G418
Control columns: 1 = DMSO, 2= 2 uM teb dilns (1:1), 4 = 100 nM Teb inducer. Sample columns received 100 nM Teb.
In the case of `CC(C)(CNC(=O)c1ccc(Cl)c(S(=O)(=O)N2CCc3ccccc3C2)c1)N1CCOCC1`, the “cytoprotection (ATP increase)” value is reported as -28.4%.
With `O=C(Nc1ccc(O)cc1)c1ccccc1O` the “cytoprotection (ATP increase)” value was -145%.
In the case of `FCOC(C(F)(F)F)C(F)(F)F`, the “cytoprotection (ATP increase)” value is reported as 32%.
With `COC(=O)[C@@H]1CC2=CC(=O)CC[C@]2(C)[C@@]23O[C@@H]2C[C@@]2(C)[C@@H](CC[C@@]24CCC(=O)O4)[C@H]13` the “cytoprotection (ATP increase)” value was -18%.
Work on `COc1ccc(-c2nc3c(c4c2C[C@H](c2ccccc2)OC4)CN(S(=O)(=O)c2c(C)noc2C)CC3)c(C)c1` yielded a cytoprotection (ATP increase) of -10% [at 10 µM].
With `CC(O)[C@@H](N)C(=O)O` (stereo partly drawn) the “cytoprotection (ATP increase)” value was -19.9%.
In the case of `O=C(O)C[C@@H]1NC(=O)[C@H](Cc2ccccc2)NC1=O`, the cytoprotection (ATP increase) is reported as “inactive”.
For `CC(C)=CCN1CCC2(CCc3ccccc32)CC1`, the “cytoprotection (ATP increase)” value was -37.2%.
For `Cc1cccc(C)c1NC(=O)NC1=CCCN1C`, the “cytoprotection (ATP increase)” value was -5.92%.
With `COC(=O)C1=C(C(=O)OC)[C@@H]2N(C)c3ccccc3[C@@]23C[C@@H](C(=O)OC)N(S(=O)(=O)c2ccc(Br)cc2)C3=N1` the cytoprotection (ATP increase) was 7.44% [at 10 µM].
For `O=C(CSc1ncnc2c1nnn2Cc1ccc(F)cc1)NC1CCCC1`, the Potency was 1.26 µM (active).
With `C[C@]12CC[C@@H]3c4ccc(O)cc4C[C@@H](CCCCCCCCCS(=O)CCCC(F)(F)C(F)(F)F)C3[C@@H]1CC[C@@H]2O` (stereo partly drawn) the “cytoprotection (ATP increase)” value was 2.26%.
With `COc1ccc(C2CC(=O)Oc3ccc(C(C)(C)C)cc32)cc1` (stereo not drawn) the “cytoprotection (ATP increase)” value was -9.32%.
For `Cc1cc(=O)oc(C)c1C(=O)NCCN(C)Cc1ccccc1`, the cytoprotection (ATP increase) was “inactive”.
In the case of `CCCCCCCC[C@@H](O)/C=C/C=C/C=C\[C@@H](O)CCCC(=O)O`, the “cytoprotection (ATP increase)” value is reported as 7.03%.
For `NNc1nnc(NN)c2ccccc12`, the “cytoprotection (ATP increase)” value was -57.3%.
Work on `CCNc1nc(NC(C)C)nc(OCCOC(=O)c2ccccc2)n1` yielded a cytoprotection (ATP increase) of -7.6% [at 10 µM].
For `CC(C)=CCC[C@]1(C)[C@@H](CC=C(C)C)C[C@@]2(CC=C(C)C)C(=O)[C@]1(C(=O)C(C)C)C(=O)C(CC=C(C)C)=C2O`, the “cytoprotection (ATP increase)” value was -130%.
For `COc1ccc(-c2noc(-c3cccc(OC)c3OC)n2)cc1OC`, the “cytoprotection (ATP increase)” value was -59.3%.
In the case of `COC(=O)C1=C(C(=O)OC)[C@@H]2N(C)c3ccccc3[C@@]23C[C@@H](C(=O)OC)N(S(=O)(=O)c2cccs2)C3=N1`, the cytoprotection (ATP increase) is reported as -27.2% [at 10 µM].
With `O=C(OCc1ccccc1)c1ccc(O)cc1` the “cytoprotection (ATP increase)” value was 9.85%.
In the case of `Oc1ccc(Cl)c2c1CCC2`, the “cytoprotection (ATP increase)” value is reported as 22.2%.
In the case of `C/C(Nc1ccc2oc(=O)ccc2c1)=C1/C(=O)CC2[C@@H]1C2(C)C` (stereo partly drawn), the “cytoprotection (ATP increase)” value is reported as 17.8%.
With `CCOC(=O)C1=C(C)c2ccccc2OC1(C)C(=O)OCC` (stereo not drawn) the “cytoprotection (ATP increase)” value was 11.4%.
For `CC(=O)c1cnn(-c2cc(Oc3ccc(F)cc3)ncn2)c1C`, the “cytoprotection (ATP increase)” value was -0.119%.
In the case of `CCCCC/C=C\C/C=C\CCCCCCCCCC(=O)O`, the “cytoprotection (ATP increase)” value is reported as 27.2%.
For `CO[C@@]12[C@@H](COC(N)=O)C3=C(C(=O)C(C)=C(N)C3=O)N1C[C@@H]1N[C@@H]12`, the “cytoprotection (ATP increase)” value was -173%.
In the case of `O=C1c2ccccc2NC(c2ccc(-c3cccc(Cl)c3)o2)N1O` (stereo not drawn), the cytoprotection (ATP increase) is reported as -70.6% [at 10 µM].
With `O=P(O)(O)OC[C@H](O)CO` the “cytoprotection (ATP increase)” value was 2.81%.
In the case of `CC(=O)OC1C([N+]2(C)CCCCC2)C[C@H]2C3CC[C@H]4C[C@H](OC(C)=O)C([N+]5(C)CCCCC5)CC4(C)C3CCC12C` (stereo partly drawn), the “cytoprotection (ATP increase)” value is reported as -36.3%.
Molecule `C[C@H](NC(=O)c1nc[nH]c1C(=O)N[C@@H](C)C(=O)OC(C)(C)C)C(=O)OC(C)(C)C` has a cytoprotection (ATP increase) of 22% [at 10 µM].
For `Cc1ccccc1CSCCNC(=O)c1ccc(Cl)c(S(=O)(=O)N2CCOCC2)c1`, the cytoprotection (ATP increase) was -0.687% [at 10 µM].
In the case of `C=C(C)C(=O)c1ccc(F)cc1`, the “cytoprotection (ATP increase)” value is reported as -4.25%.
`COc1cccc(NC(=O)CN(C)CC(=O)Nc2ccc3c(c2)CCC3)c1` showed a cytoprotection (ATP increase) of 19.6% [at 10 µM].
In the case of `COc1ccc2c(c1)O[C@@H](c1ccc3c(c1)OCO3)[C@H](OC(=O)NCCc1ccc(OC)c(OC)c1)C2=O`, the “cytoprotection (ATP increase)” value is reported as -180%.
For `CCOC(=O)C1=C(C(=O)OCC)C(C(=O)OCC)N(S(=O)(=O)C(F)(F)F)c2ccccc21` (stereo not drawn), the “cytoprotection (ATP increase)” value was -4.86%.
For `COc1cc(OC)cc(-c2nc3ccccc3c(=O)n2NC(=O)c2cccnc2Cl)c1`, the cytoprotection (ATP increase) was -11.8% [at 10 µM].
In the case of `CC(C)(Oc1ccc(C2CC2(Cl)Cl)cc1)C(=O)O` (stereo not drawn), the “cytoprotection (ATP increase)” value is reported as 30.1%.
In the case of `C=CCOC(=O)NC(c1ccc(F)c(F)c1)C(C(=O)COC)C(=O)OC` (stereo not drawn), the cytoprotection (ATP increase) is reported as “inactive”.
With `O=C(NCCSCc1ccccc1)c1ccc(Cl)c(S(=O)(=O)N2CCOCC2)c1` the Potency was 0.398 µM (active).
In the case of `COc1ccc(N2CCN(CCNC(=O)c3nnc(Cc4c(F)cccc4Cl)o3)CC2)cc1`, the cytoprotection (ATP increase) is reported as 7.41% [at 0.074 µM].
Work on `Cc1csc(-c2nc3ccccc3n2C)n1` yielded a cytoprotection (ATP increase) of -116% [at 1.9 µM].
`CCOC(=O)C1CSC(CC(=O)Nc2ccc(OCC)cc2)C(=O)N1` (stereo not drawn) showed a cytoprotection (ATP increase) of 0.901% [at 10 µM].
For `CCn1c(-c2ccncc2)n[nH]c1=S`, the “cytoprotection (ATP increase)” value was -8.17%.
In the case of `CC(C)(C)OC(=O)NCCCC1=CC2=CC(=O)C(C)(OC(=O)c3ccco3)C(=O)C2=CO1` (stereo not drawn), the “cytoprotection (ATP increase)” value is reported as -5.66%.
In the case of `COc1ccc(-c2c(C)cc3oc(=O)cc(-c4ccccc4)c3c2C)cc1F`, the “cytoprotection (ATP increase)” value is reported as -61.8%.
Molecule `C[C@H]1Cc2c(-c3ccccc3)nc3c(c2CO1)CN(S(=O)(=O)c1ccc(Cl)c2nonc12)CC3` has a cytoprotection (ATP increase) of -22.4% [at 10 µM].
Work on `C[C@H]1Cc2c(-c3ccccc3)nc3c(c2CO1)CN(C(=O)C1CC1)CC3` yielded a cytoprotection (ATP increase) of -5.29% [at 10 µM].
In the case of `C=CCC(C)(O)c1ccco1` (stereo not drawn), the “cytoprotection (ATP increase)” value is reported as 8.72%.
`Cc1c(N=Nc2ccc(N(C)C)cc2)c(=O)n(-c2ccccc2)n1C` gave a cytoprotection (ATP increase) of -1.47% [at 10 µM].
In the case of `CCNC(=O)COC(=O)/C=C/c1c(C)nn(Cc2cccc(OC)c2)c1Cl`, the “cytoprotection (ATP increase)” value is reported as -27%.
In the case of `COc1ccccc1-n1nnnc1S(=O)(=O)Cc1ccc(Cl)cc1`, the Potency is reported as 25.1 µM (active).
In the case of `COc1ccc(OC)c(NC(=O)c2cnn(-c3ccccc3Cl)c2NC(=O)c2ccco2)c1`, the “cytoprotection (ATP increase)” value is reported as -18.6%.
With `COC(=O)C1=C(N)Oc2cc(C)[nH]c(=O)c2C1c1ccc(Cl)cc1` (stereo not drawn) the cytoprotection (ATP increase) was -1.17% [at 10 µM].
For `CC1=C(C/C=C(\C)CCCC(C)CCCC(C)CCCC(C)C)C(=O)c2ccccc2C1=O` (stereo not drawn), the “cytoprotection (ATP increase)” value was -51.3%.
For `CCCCc1nnc(NC(=O)CSc2nc(C)cc(=O)[nH]2)s1`, the “cytoprotection (ATP increase)” value was -6.82%.
In the case of `NC(=O)C(=O)N/N=C/c1ccc([N+](=O)[O-])o1`, the “cytoprotection (ATP increase)” value is reported as -372%.
For `COC(=O)C1=C(C(=O)OC)[C@@H]2N(C)c3ccccc3[C@@]23C[C@@H](C(=O)OC)N(C(C)=O)C3=N1`, the cytoprotection (ATP increase) was 0.243% [at 10 µM] and 2.58% [at 10 µM].
